Measured values from PubChem BioAssay (NCI).
Compounds without any hit were thinned out: in the full panel of roughly 83,000, 20% have a hit.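 Cells were grown in 96-well plates and exposed to the test compound at a single concentration for 48 hours; results are reported as percent growth, with values below 10 considered active.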 Values without a mark were called inactive. Active and inactive are the calls of the source.

Key:
Assay in all cases: NCI-60 one-dose screen, 48 h (100 = growth as untreated, 0 = no growth, -100 = all killed)
Details in all cases: 10 µM unless noted
SK-MEL-2 melanoma = system: SK-MEL-2 melanoma
EKVX NSCLC = system: EKVX NSCLC
SN12C renal = system: SN12C renal
UO-31 renal = system: UO-31 renal
TK-10 renal = system: TK-10 renal
ACHN renal = system: ACHN renal
CAKI-1 renal = system: CAKI-1 renal
A498 renal = system: A498 renal
CCRF-CEM leukemia = system: CCRF-CEM leukemia
MOLT-4 leukemia = system: MOLT-4 leukemia

Compound	growth (SK-MEL-2 melanoma)	growth (EKVX NSCLC)	growth (SN12C renal)	growth (UO-31 renal)	growth (TK-10 renal)	growth (ACHN renal)	growth (CAKI-1 renal)	growth (A498 renal)	growth (CCRF-CEM leukemia)	growth (MOLT-4 leukemia)
CN1CCN(Cc2ccc(NC(=O)c3cncc(C#Cc4cnc(N)c5ncccc45)c3)cc2C(F)(F)F)CC1	-77.3% (active)	33.3%	-33.2% (active)	-92.3% (active)	-63.8% (active)	-75.6% (active)	-23.9% (active)	-27% (active)	19.3%	–
Cc1ccc(S(=O)(=O)c2nc(-c3ccccc3)oc2Sc2nc3ccccc3s2)cc1	88.6%	97.1%	61.4%	64.3%	111%	96.8%	91.5%	80.4%	23.6%	–
C/C=C(/C)n1cnc2c(Nc3ccccn3)nc(Cl)nc21	97.1%	96.9%	94.1%	80.8%	114%	99.9%	94.2%	111%	104%	100%
O=C(O)/C=C/C(=O)Nc1cccc(Cn2nnc3cc(Cl)c(Cl)cc32)c1	114%	94.3%	104%	79.5%	124%	97.1%	95%	108%	99.4%	–
CC(=O)c1ccc(Nc2nccc(-c3ccc4ccccc4c3)n2)cc1	91.7%	96.5%	101%	86.1%	87.2%	98.8%	104%	1.1% (active)	88.3%	–
FC(F)(F)c1ccc(Cn2cc(CSc3nc4ccccc4s3)nn2)cc1	95.6%	99.5%	99.9%	78.7%	97.6%	101%	84.3%	86%	91%	–
N#Cc1c(-c2ccccc2)nc(SCc2nnc(-c3ccc(Cl)cc3)o2)[nH]c1=O	80.4%	95.5%	97.6%	74.6%	90.6%	109%	93.6%	107%	85.5%	–
C[C@@H]1O[C@@H](O[C@@H]2C[C@H](c3ccc4c(c3O)C(=O)C3=C(C4=O)[C@@]4(O)C(=O)C[C@](C)(O)C[C@@]4(O)C=C3)O[C@H](C)[C@H]2O)CC[C@@H]1O[C@H]1C[C@@H](O)[C@H](O)[C@@H](C)O1	110%	98%	98.4%	82.8%	97.4%	90.8%	93.3%	108%	90.5%	–
O=C(O)c1cn(C2CC2)c2cc(N3CCN(C(=O)Nc4nc(-c5ccc(Br)cc5)cs4)CC3)c(F)cc2c1=O	-17% (active)	24.5%	6.36% (active)	14%	34.9%	17%	42.4%	-7.91% (active)	6.67% (active)	8.35% (active)
CSc1nn2c(-c3ccc4ccccc4c3)ccnc2c1C#N	-7.77% (active)	33.5%	23.4%	16.7%	-2.29% (active)	16%	22.4%	21.9%	41%	28.5%
CC(C)=CCNc1ncnc2c1ncn2C1OC(CO)C(O)C1O (stereo not drawn)	-33.2% [1 mM] (active)	41.1% [1 mM]	-2.66% [1 mM] (active)	-72.4% [1 mM] (active)	-10.5% [1 mM] (active)	2.42% [1 mM] (active)	-36.9% [1 mM] (active)	-54.2% [1 mM] (active)	-56.6% [1 mM] (active)	–
CCNc1nc(O)c(/C=C2\C=Nc3ncccc32)s1	-48.7% (active)	14.1%	12.6%	7.47% (active)	-3.75% (active)	0.663% (active)	20.6%	-54.2% (active)	3.01% (active)	-6% (active)
CS(=O)(=O)Nc1cc(-c2ccc3ncc(C#N)c(Nc4ccc(F)c(Cl)c4)c3c2)cnc1Cl	-59.9% (active)	-3.93% (active)	18.2%	-6.94% (active)	-21.6% (active)	10.2%	4.91% (active)	-83.6% (active)	0.41% (active)	-22.5% (active)
O=C(Nc1ccccc1O)c1ccc(CNC(=O)c2ccsc2Nc2ccnc(C(F)(F)F)c2)cc1	-20.9% (active)	37.8%	45.9%	19.1%	-13.7% (active)	20.2%	9.72% (active)	-14.5% (active)	5.36% (active)	–
Cn1c(=O)c2[nH]c(SCC(=O)Nc3ccc(C(=O)/C=C/c4ccccc4Cl)cc3)nc2n(C)c1=O	126%	87.9%	97.7%	92.7%	104%	99%	98.1%	85.6%	79.5%	–
Cc1ccc(C)c(/C=C2\CN(C(=O)OC(C)(C)C)C/C(=C\c3cc(C)ccc3C)C2=O)c1	82%	82.8%	31.4%	61.1%	89.1%	15.5%	45.2%	73%	4.98% (active)	–
CCCCCN(CCCCC)CC(O)c1cc(C)c2ccc3cc(C(C)C)ccc3c2c1 (stereo not drawn)	82.6%	63.2%	-52.9% (active)	51.8%	75.5%	-77.8% (active)	57.7%	19.5%	-7.34% (active)	–
N#C/C(=C\c1ccc(-c2cccc(C(F)(F)F)c2)o1)c1ccccc1	98.9%	67%	90.2%	68.7%	150%	85.2%	69%	102%	97%	–
CCN1CCN(c2cc(C)nc(N(CCNc3ccnc4cc(Cl)ccc34)Cc3ccc4c(c3)OCO4)n2)CC1	-82.8% (active)	22.2%	74.4%	-30.6% (active)	-48% (active)	0.724% (active)	53.6%	-1.76% (active)	-18.5% (active)	–
C/C(Cc1ccc(Cl)cc1)=C(\c1ccc(OCCCN(C)C)cc1)c1ccc(OC(=O)Cc2ccccc2)cc1	100%	101%	105%	96%	98.4%	107%	97%	113%	83.6%	–
Cn1ccc(=O)nc1	12.7%	130%	81.5%	73.4%	94.9%	-4.04% (active)	73.4%	98.1%	86.7%	–
CCN(CC)Cc1cc(Nc2ccnc3cc(Cl)ccc23)ccc1O	111%	68.5%	81.9%	87.1%	108%	100%	88.3%	95.7%	88.8%	100%
CC1(C)CC[C@]2(CO)CC[C@]3(C)[C@H](CC[C@@H]4[C@@]5(C)CCCNC(C)(C)[C@@H]5CC[C@]43C)[C@H]2[C@H]1O	102%	95.2%	86.2%	72.6%	86.5%	101%	95.3%	93.4%	61.2%	–
Cn1c2c(c3ccc(Cl)c(Cl)c31)C(C#N)C(C)(C)NC2=O (stereo not drawn)	45.2%	84.9%	93.6%	110%	82.3%	80.1%	63.4%	-14.9% (active)	87.9%	–
CCN1C(=O)N(CC)C2C1N=C(SCc1ccc(Cl)cc1)N2/N=C/C=C/c1ccccc1OC (stereo not drawn)	57.7%	62.5%	77.8%	54.3%	96.4%	61.5%	42.2%	54.6%	46.4%	–
COc1cc(/C=C/C(=O)/C=C(O)/C=C/c2ccc(OC(=O)C34CC5CC(CC(C5)C3)C4)c(OC)c2)ccc1OC(=O)C12CC3CC(CC(C3)C1)C2	101%	101%	95.5%	69.3%	97%	99%	91.3%	102%	103%	–
CS(=O)(=O)c1nnc(-c2ccccc2)s1	112%	109%	105%	-71.4% (active)	113%	83.9%	94.9%	91.4%	76.5%	–
COc1cc(C2C(C(=O)OCc3ccccc3)=C(C)NC(C)=C2C(=O)OCc2ccccc2)cc(OC)c1OC	-6.43% (active)	31.5%	29.1%	18.5%	34.8%	16.2%	26.2%	36.8%	11.3%	–
